From PubChem
Only some compounds are listed: those with a hit (about 1.2% of all), similar ones and a draw of the others.
ASM inhibitor: blocks human secretory acid sphingomyelinase | AID 504937 | Potency, µM (top dose mostly 57.5 µM), without a hit: top-dose activity change, negative = inhibition, usual class: inhibitors | placental ASM, HMU-PC fluorogenic substrate, 60 min | P17405 | actives 0.006% (n = 340,000); further: potency means the concentration at half of the fitted maximal effect
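HMU-PC0 cleavage (9 uM final) by human placental ASM, 60 min at 37 °C following 10 min compound exposure at RT; stopped at pH 10, fluorescence Ex 386/Em 447 nm.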
KCNH2 3.1 inh: inhibitors of human KCNH2 3.1 potassium channel isoform | actives 0.95% (n = 340,000) | U2OS KCNH2 3.1, thallium flux FluxOr; active compounds read low | activity change, % (tested at about 1.8 µM) | AID 720553;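 active means maximum activity change below -70%; inconclusive means maximum activity change from -70% to -50%; inactive means maximum activity change above -50%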;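 further: thallium influx rate constant from kinetic fluorescence after stimulation buffer; on the % scale 0 is the no-effect control and ±100 the full control effect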
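Kinetic fluorescence (2 min after stimulation buffer) measures Tl+ influx through KCNH2 3.1 expressed by viral transduction in U2OS cells; the rate constant is normalized against DMSO controls serving as positive and negative references.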
Anesthetic bind: candidate novel general anesthetic via apoferritin binding. apoferritin/1-aminoanthracene competitive binding, fluorescence. AID 485281. P02791. actives 0.074% (n = 350,000). Potency, µM (series often up to 77.5 µM), inactives show at the highest dose activity change, negative = displacement, actives largely listed as inhibitors; further: potency means the concentration at half of the fitted maximal effect; on the % scale 0 is the no-effect control and ±100 the full control effect; nearly all actives have a fitted effect of over 20% in size
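Horse-spleen apoferritin (10 uM) in 50% saturated 1-aminoanthracene in PBS was incubated 10 min at room temperature with compound. Fluorescence (ex 380, em 535 nm) was normalized to free and bound 1-AMA, with concentration-response fitted by a four-parameter Hill equation.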
KCNH2 WT inh: KCNH2 (human, wildtype) channel inhibition. activity change, % at 1.84 µM. actives 0.37% (n = 340,000). Q12809. U2OS, BacMam KCNH2, thallium flux FluxOr; active compounds read low;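 active means maximum activity change below -70%; inconclusive means maximum activity change between -70% and -50%; inactive means maximum activity change above -50%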; further: on the % scale 0 is the no-effect control and ±100 the full control effect
Target sequence (Q12809 whole entry, looked up): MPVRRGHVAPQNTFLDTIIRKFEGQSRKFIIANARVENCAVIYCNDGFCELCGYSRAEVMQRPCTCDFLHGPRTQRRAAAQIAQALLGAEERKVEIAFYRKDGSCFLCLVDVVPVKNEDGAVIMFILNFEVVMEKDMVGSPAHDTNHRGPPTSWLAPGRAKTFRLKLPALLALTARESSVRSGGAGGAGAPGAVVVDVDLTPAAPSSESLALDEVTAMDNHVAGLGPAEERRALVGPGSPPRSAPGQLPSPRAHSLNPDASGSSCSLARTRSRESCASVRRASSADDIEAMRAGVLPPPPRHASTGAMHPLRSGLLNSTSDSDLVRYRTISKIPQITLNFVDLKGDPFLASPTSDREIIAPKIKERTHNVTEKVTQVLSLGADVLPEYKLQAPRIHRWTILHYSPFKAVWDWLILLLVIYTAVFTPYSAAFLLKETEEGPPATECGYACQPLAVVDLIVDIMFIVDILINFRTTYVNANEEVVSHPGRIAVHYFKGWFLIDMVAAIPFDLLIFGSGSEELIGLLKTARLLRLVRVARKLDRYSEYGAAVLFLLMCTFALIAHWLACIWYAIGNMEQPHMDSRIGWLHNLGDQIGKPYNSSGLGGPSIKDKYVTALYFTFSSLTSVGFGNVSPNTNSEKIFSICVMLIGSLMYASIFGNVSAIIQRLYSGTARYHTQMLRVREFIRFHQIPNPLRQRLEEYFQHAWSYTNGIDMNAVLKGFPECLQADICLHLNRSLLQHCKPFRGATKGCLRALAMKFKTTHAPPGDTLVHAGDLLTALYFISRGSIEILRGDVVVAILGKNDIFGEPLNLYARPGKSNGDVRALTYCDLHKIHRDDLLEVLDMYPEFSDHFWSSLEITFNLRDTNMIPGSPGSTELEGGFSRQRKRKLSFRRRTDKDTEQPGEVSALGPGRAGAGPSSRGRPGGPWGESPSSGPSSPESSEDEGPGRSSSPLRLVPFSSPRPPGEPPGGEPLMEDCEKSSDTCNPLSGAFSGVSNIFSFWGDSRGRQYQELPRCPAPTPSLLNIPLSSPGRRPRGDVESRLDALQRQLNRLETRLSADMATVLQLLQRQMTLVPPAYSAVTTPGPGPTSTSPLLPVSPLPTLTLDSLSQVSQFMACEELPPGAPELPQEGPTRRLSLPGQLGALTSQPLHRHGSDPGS
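U2OS cells transduced with wild-type KCNH2 virus are loaded with FluxOr dye for 45 min, and thallium flux is measured in kinetic reads before and after stimulation buffer. Rate constants are normalized to DMSO controls.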
IDH1 R132H inh: blocks human mutant IDH1 R132H enzyme; actives 0.093% (n = 390,000); Potency, µM (highest dose often 76.6 µM), for the others: at the top dose activity change, negative = inhibition, most hits filed as inhibitors; IDH1-R132H enzyme, NADPH consumption, diaphorase/resazurin fluorescence; AID 602179; further: potency means the concentration at half of the fitted maximal effect; on the % scale 0 is the no-effect control and ±100 the full control effect; nearly all actives have a fitted effect of over 65% in size
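IDH1-R132H (0.5 ug/mL dispensed) in pH 7.5 Tris buffer was preincubated 30 min with compound, then given a substrate mix of 0.016 mM NADPH and 2 mM alpha-KG for 80 min at room temperature; remaining NADPH was read by diaphorase/resazurin fluorescence.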
The depositor's hits bear a star; ? = inconclusive; nt = no result given; [ ] = another dose, or the depositor's remark. Unless noted, the call rests on the fitted dose curve; in most records, active means well fitted inhibition curve with a large enough effect; inconclusive means small, poorly fitted or top-dose-only effect; inactive means no such curve, though single readings can be large or run the other way.

SMILES	ASM inhibitor	KCNH2 3.1 inh	Anesthetic bind	KCNH2 WT inh	IDH1 R132H inh
CCc1ccc(-n2c(=O)c3sc4ccccc4c3n(CC(=O)NCc3ccccc3)c2=O)cc1	nt	nt	0.0%	nt	16.4%
CC(C)Cn1cnc2c1c(=O)n(CC(=O)Nc1ccc3c(c1)OCO3)c(=O)n2Cc1ccccc1	-0.7%	2.8	-8.9%	-86.3*	2.0%
COc1ccc(C(=O)Nc2nc3ccc4nc(C)sc4c3s2)cc1	-0.7%	-94.1*	6.6%	11.8	-6.0%
Cc1ccc(-n2c(C)csc2=N)cc1	9.5%	-15.3	?	-7.0	3.7%
Cc1ccc(-c2ccc(=O)n(CC(=O)Nc3ccc(F)c(Cl)c3)n2)cc1C	nt	nt	?	nt	-12.6%
CCCCCCCCOC(=O)c1c(CSC(=N)N)n(C)c2cc(Br)c(OC(C)=O)cc12	31.6µM*	-101.5*	?	-95.5*	?
O=C(OCc1cc(=O)n2nc(-c3cccs3)sc2n1)c1ccccc1Cl	nt	nt	1.3%	nt	2.0%
O=C(CN1CCOCC1)Nc1ccc(Br)cc1	2.3%	9.3	-1.6%	-15.2	-3.0%
CSC1=NC2(CC(c3ccccc3)Oc3cc(O)ccc32)CC(C)(C)N1 (centres undefined)	0.5%	-93.7*	-5.7%	?	7.4%
COCc1ccc(CN2CCC(C(=O)Nc3cccc(-c4cccc(Cl)c4)c3)CC2)o1	-1.0%	-80.7*	16.9%	-82.1*	2.4%
CC(=O)c1ccc(Nc2c3c(nc4ccccc24)CCCC3)cc1	-8.6%	-9.8	-10.9%	-76.7*	-7.3%
Cc1ccc2nc(-c3cc(NC(=O)/C=C/c4ccccc4)ccc3Cl)oc2c1	nt	nt	-6.1%	nt	-16.5%
O=C(c1cccc(C(F)(F)F)c1)C1CCCN(Cc2cccn2-c2ncccn2)C1 (centres undefined)	0.0%	-8.8	-22.3%	-72.4*	13.2%
O=C(Nc1cccc(-c2cccc(Cl)c2)c1)C1CCN(Cc2ccccn2)CC1	-1.6%	-72.2*	-13.6%	?	1.3%
CCC(CC)C(=O)Nc1c2c(nn1-c1ccc(OC)cc1)CS(=O)(=O)C2	4.6%	4.0	6.1%	-7.3	0.9%
COc1cc(CN2CCCC(C)C2)ccc1OCc1ccccc1 (centres undefined)	0.3%	-84.5*	-15.5%	31.3	2.2%
CCOc1ccc(CNC(=O)C2Cc3ccccc3N2C(=O)CC)cc1 (centres undefined)	nt	nt	33.7%	nt	10.9%
COc1ccccc1Nc1nn2c(=O)c3ccc(C(=O)N4CCC(C)CC4)cc3nc2s1	-25.0%	7.4	-8.3%	7.7	-2.6%
Cc1ccc(N2C(=O)C3CCC(C)(C2=O)C3(C)C)cc1 (centres undefined)	-2.2%	-77.2*	-20.2%	-0.5	5.8%
C=CCN(C(=O)CSc1nc2ccsc2c(=O)n1Cc1ccc(C(=O)O)cc1)c1ccccc1	nt	11.1	nt	-254.4*	-1.1%
CCOc1cccc(CN2CCCC(N3CCc4ccccc4C3)C2)c1O (centres undefined)	0.4%	-18.5	-18.0%	9.9	-9.4%
NS(=O)(=O)c1cccc(NC(=O)COC(=O)CCC(=O)c2cccs2)c1	0.2%	-70.9*	nt	-2.5	-14.5%
Cc1ccccc1C(=O)Nc1ccnn1C1CCN(CCCc2ccccc2)CC1	1.5%	-106.1*	?	-139.3*	2.9%
CSc1cccc(CN2CCCC(CNC(=O)c3ccc(F)cc3)C2)c1 (centres undefined)	3.4%	-20.7	-10.8%	19.4	-13.8%
CCCCCN(CCCCC)C(=O)[C@H](CCC(=O)O)NC(=O)[C@H](Cc1ccc(OP(=O)(O)O)cc1)NC(C)=O	nt	nt	6.4%	nt	nt
O=C(Nc1ccccc1N1CCN(C(=O)c2ccc(Cl)cc2)CC1)c1ccc(Br)cc1	-7.1%	-90.8*	-8.9%	-11.8	3.9%
CC(OC(=O)c1nc(-c2ccccc2)n(-c2ccccc2)n1)C(=O)Nc1cc(Cl)cc(Cl)c1 (centres undefined)	-1.8%	-43.9	-6.5%	-141.9*	-8.9%
COc1ccccc1/C=C/C(=O)NCc1cccnc1	-2.0%	-100.6*	-4.1%	3.8	1.2%
COc1ccc(NC(=O)CN2CCN(CC(=O)Nc3ccc(F)cc3)CC2)cc1Cl	1.5%	-91.2*	-2.5%	1.7	25.0%
CCOc1cc(/C=C(\C#N)C(=O)NCC2CCCO2)ccc1O (centres undefined)	-2.2%	-3.7	-8.0%	1.9	0.0%
